The entries come from a sample that favours hits as a whole.
PKA inh: PKA (human) kinase inhibition; actives 0.1% (n = 65,000); P17612; inhibition, % at 6 µM; AID 524; PKA Kemptide phosphorylation, Kinase-Glo ATP luminescence;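 active means inhibition above the screen-wide mean inhibition plus 3 SD, cut at about 21% in these data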
D1 allo mod: D1 dopamine receptor (human) allosteric modulation | B-score at 10 µM | HEK293 D1, CRE-luciferase, dopamine EC30 potentiation; actives deviate in either direction | actives 5.9% (n = 58,000) | P21728;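 active means luminescence count or its row- and column-corrected plate score outside the 99.7% band of the plate's sample wells, on either side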
hDAT+cocaine: changed human dopamine transporter uptake under cocaine IC80. LLC-PK1 hDAT cells, [14C]-dopamine uptake with cocaine IC80; actives deviate in either direction. actives 1.3% (n = 110,000). B-score at 10 µM. AID 449768. Q01959;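 active means Z score or B-score, a plate-position-corrected score, falls beyond the plate's 99.7% confidence bounds, in either direction; inactive means both scores lie inside the 99.7% bounds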;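 further: scored against the spread of the other compound wells on the same plate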
ROCK2 blocker: blocks human Rho kinase 2 activity; inhibition, % at 6 µM; purified ROCK2, Kinase-Glo ATP depletion luminescence; actives 0.35% (n = 60,000);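 active means inhibition above the screen-wide mean inhibition plus 3 SD, cut at about 18% in these data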;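 further: plate controls were DMSO wells for no effect and Y-27632 control wells after no-enzyme background subtraction for full effect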
D1 mod confirm: D1 receptor (human) allosteric modulation, confirmed; shares compounds with D1 allo mod; HEK293 D1 CRE-luciferase, dopamine EC30 potentiation; active compounds read high; luminescence at 10 µM; actives 88% (n = 2,200); AID 642;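 active means luminescence in either of two replicates above the same-plate mean plus 3 SD of the low-dose dopamine control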
D1 no dopamine: D1 (human) signaling in absence of dopamine; shares compounds with D1 allo mod; HEK293 D1 CRE-luciferase, luminescence, no dopamine; active compounds read high; luminescence at 10 µM; actives 0.8% (n = 1,900); in the data active means luminescence above about 3900
Isoprot counter: isoproterenol response counter-screen activity for D1 modulators; shares compounds with D1 allo mod; HEK293 D1 CRE-luciferase, isoproterenol EC30 counter-screen; calls only at 10 µM; actives 63% (n = 2,200); AID 647;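 active means luminescence in either replicate above plate mean of wells with a partly effective reference agonist dose plus 3 SD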;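 further: isoproterenol raises cAMP through native beta-adrenoceptor Gs so signal bypasses D1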
* = called active by the depositor; i = inactive; . = not tested or not shown; + = active, no number.

SMILES | PKA inh | D1 allo mod | hDAT+cocaine | ROCK2 blocker | D1 mod confirm | D1 no dopamine | Isoprot counter
Cc1cc(-n2nc(C)cc2C)nc(N)n1 | 16 | 5.6* | -0.083 | 6 | 10308* | . | +
Cc1cccc(NC(=O)Cn2c(=O)n(Cc3ccco3)c(=N)c3c4c(sc32)COC(C)(C)C4)c1 | -3 | 8.9* | 0.22 | -2 | 6860* | 1656 | +
CCCN1CCN(CCCNC(=O)c2cc3c(=O)n(C)c4ccccc4c3n2C)CC1 | 1 | -0.0064 | -0.31 | -4 | . | . | .
Cc1cccc(Cn2c(SCC(=O)Nc3ccccc3)nc3c2c(=O)[nH]c(=O)n3C)c1 | 5 | 3.1 | -0.3 | 3 | . | . | .
CC(Sc1nnc2c(n1)C1(C)CCC2C1(C)C)C(=O)Nc1ccccc1 (stereo not given) | . | . | -0.062 | . | . | . | .
CCn1c(=NC(=O)CN2C(=O)CCC2=O)sc2c(OC)ccc(OC)c21 | -5 | 5.4* | 0.03 | 0 | 11544* | . | i
CCCn1nc2cc(C(=O)NCc3ccc(OC(F)(F)F)cc3)ccc2c1OCC | . | . | 0.49 | . | . | . | .
CCSc1nc2c(c(=O)n1CC)SC(C)C2 (stereo not given) | 1 | 5.5* | 0.084 | 5 | 12712* | 1732 | i
COc1ccc(Nc2nc(N)nc(SCc3nnc(C)s3)n2)cc1 | 6 | 5.7* | 0.59 | 5 | 8828* | 1624 | +
c1csc(-c2ncc3ccccn23)c1 | 9 | -3.8* | 0.98 | 5 | . | . | .
CCCC(=O)Nc1ccc(NC(=O)C2CC2)cn1 | 7 | 5.3* | -0.68 | 2 | 5976* | 1712 | i
CC(=O)Nc1ccc(S(=O)(=O)c2ccc(N)cc2)cc1N | 4 | 0.2 | -0.21 | 3 | . | . | .
CCOc1ccc(OCCN2C(=O)NC(Cc3c[nH]c4ccccc34)C2=O)cc1 (stereo not given) | . | . | 1.6 | . | . | . | .
NC(=O)C(c1ccc(Cl)cc1)c1ccc(Sc2ccc(Cl)cc2)nn1 (stereo not given) | . | . | 1.3 | . | . | . | .
CCOc1ccc(-n2c(Cc3ccccc3)nnc2SCc2c(C)noc2C)cc1 | -1 | . | 0.05 | -1 | . | . | .
COC(=O)CN(c1ccc(OC)cc1)S(=O)(=O)c1ccc(OC)c(OC)c1 | 4 | 3* | 0.36 | 2 | 10376* | 1508 | +
Cc1cc(NC(=O)c2cc(S(=O)(=O)N3CCCCC3)ccc2C)n(-c2ccccn2)n1 | 2 | 21* | 1.1 | 1 | 16476* | 1732 | +
CC12CN3CC(C)(CN(C1)C3c1ccc(Br)cc1O)C2 (stereo not given) | 4 | . | 0.28 | 0 | . | . | .
N#CCSc1nc2cc(C(=O)N3CCC(C(N)=O)CC3)ccc2c2nc3ccccc3n12 | 3 | 10* | 0.29 | 3 | 12528* | 1880 | +
CCC(C)Sc1nc2c(c(=O)n1C)SC(C)C2 (stereo not given) | -2 | 3.9* | 0.6 | 0 | 8748* | 1640 | i
Cc1n[nH]c(C)c1S(=O)(=O)N(CC(=O)Nc1ccc2c(c1)OCCO2)c1ccc(C(C)C)cc1 | -6 | -0.67 | -0.64 | -1 | . | . | .
COc1cc(NC(=O)c2cccs2)c(OC)cc1NC(=O)c1ccco1 | -2 | -0.44 | . | -1 | . | . | .
CCOc1ccc(C2CC(c3cccc(C)c3)n3nc(N)nc3N2)cc1 (stereo not given) | -3 | 5* | 0.72 | 2 | 10456* | . | +
Cc1cc(C)c2nc(SCCc3ccccc3)nc(C)c2c1 | . | . | 0.095 | . | . | . | .
Clc1ccc(-c2nnnn2-c2ccc(Cl)c(Cl)c2)cc1Cl | . | . | 0.98 | . | . | . | .
SMILES | PKA inh | D1 allo mod | hDAT+cocaine | ROCK2 blocker | D1 mod confirm | D1 no dopamine | Isoprot counter
Cc1cc2nc(-c3ccc(NC(=O)C(C)C)cc3)oc2cc1C | 2 | 5.8* | . | -1 | 3212 | 1136 | i
COc1ccc(NC(=O)c2cc(-c3cccnc3)nc3ccc(C)cc23)cc1OC | . | . | -0.59 | . | . | . | .
C=CCSc1nnc2c(n1)OC(c1c(C)[nH]n(-c3ccccc3)c1=O)Nc1ccccc1-2 (stereo not given) | . | . | 1.7 | . | . | . | .
COCCNc1nc(-c2cc(C(=O)Nc3ccccc3)on2)cc(C(C)C)n1 | . | . | 1.4 | . | . | . | .
CCn1c(SC)nc2c(c1=O)SC(C)C2 (stereo not given) | 6 | 2.2 | -0.93 | 1 | . | . | .
COc1ccc(-c2nnn(CC(=O)N(C3CCCC3)C(C)C(=O)NC3CCCC3)n2)cc1OC (stereo not given) | 13 | 3.6* | 1.4 | 5 | 6476* | . | i
O/C(=C\Sc1nnc(Cc2ccccc2)o1)c1ccc(F)cc1 | . | . | -0.072 | . | . | . | .
COc1cc2c(cc1OC)CN(CC(=O)NC(=O)NCc1ccco1)CC2 | 2 | 6.8* | 0.68 | 3 | 8812* | . | i
COC(=O)c1sccc1NC(=O)Nc1ccc(Cl)c(Cl)c1 | . | . | -7.9* | . | . | . | .
CC(C)C[C@H]1C(=O)N2CCC[C@H]2[C@]2(O)O[C@](NC(=O)[C@@H]3C=C4c5cccc6[nH]c(Br)c(c56)CC4N(C)C3)(C(C)C)C(=O)N12 (stereo not given in full) | 2 | 24* | 1.8 | 6 | 20940* | 18100* | +
N#Cc1c(/N=C/c2ccco2)oc(-c2ccccc2)c1-c1ccccc1 | 4 | 0.75 | . | -1 | . | . | .
O=C1N/C(=N/c2ccccn2)SC1Cc1ccccc1 (stereo not given) | 2 | 4.5* | 0.0057 | -2 | 9704* | 1888 | i
COc1ccc(-n2c(O)c(Cc3ccccc3)c(=O)n3nc(-c4ccccc4)c(=O)cc23)cc1 | . | . | 0.2 | . | . | . | .
CC(=O)N1CCC2(CC1)C(C#N)=C(N)Oc1c2sc2nc(C)cc(C)c12 | 9 | 4.9* | -0.8 | 4 | 14572* | 1432 | i
CC(C)(C)[C@@H]1C=C(C(=O)N2CCN(Cc3ccc4c(c3)OCO4)CC2)O[C@H](OCc2ccc(CO)cc2)C1 | . | . | 0.52 | . | . | . | .
COC(=O)Cc1[nH]nc2c1C(c1c[nH]c3ccccc13)C(C#N)=C(N)O2 (stereo not given) | 6 | 8* | -1.6 | 4 | 10912* | . | +
Cc1sc2nc(SC(C)C)nc(N)c2c1C | 6 | 14* | 1.1 | 2 | 13552* | 1624 | +
COC(=O)c1nc2n(n1)C(c1ccc(OC)c(OC)c1)C(C(=O)OC1CCCCC1)=C(C)N2 (stereo not given) | -8 | 3.3* | 1.6 | . | 7744* | . | i
CCCc1cc(=O)[nH]c(SCC(=O)c2cc(C)n(C(C)COC)c2C)n1 (stereo not given) | 7 | 0.73 | 0.018 | 5 | . | . | .
CC1CCCCN1C(=O)CSc1nc(C2CC2)nc2c1cnn2-c1ccccc1 (stereo not given) | -7 | 4* | -0.27 | . | 7396* | 1340 | i
CCC(=O)N1CCc2cc(Br)cc(S(=O)(=O)N3CCCCCC3)c21 | 4 | 1 | -0.0079 | . | . | . | .
CCOc1cc(-c2nnc(-c3ccco3)o2)cc(OCC)c1OCC | 0 | 3 | -0.53 | 3 | . | . | .
CCOC(=O)c1ccc(NC(=S)NNC(=O)C2(C)CC2(Cl)Cl)cc1 (stereo not given) | . | . | 0.6 | . | . | . | .
CCCc1noc2c1/C(=N\O)CC(CC(C)SCC)C2 (stereo not given) | -2 | 2 | 0.2 | 0 | . | . | .
CCOC(=O)c1c(NC(=O)CSc2nnc(-c3cccnc3)o2)sc(C(C)=O)c1C | -5 | 4* | 0.29 | -1 | 6332* | 1464 | +
COc1ccc(-c2noc(-c3ccccc3C(=O)Nc3cccnc3)n2)cc1OC | 18 | 2 | -1.4 | 1 | . | . | .
CCn1c(=N)c(C(=O)NC)cc2c(=O)n3cccc(C)c3nc21 | 5 | -1.2 | . | 1 | . | . | .
CCn1c(SCC(=O)Nc2ccccc2OC)nnc1-c1cnccn1 | 2 | -0.21 | -0.27 | -4 | . | . | .
N=c1n(CCN2CCCCC2)c2ccccc2n1CC(O)COc1ccccc1 (stereo not given) | -2 | -2.6 | 0.65 | -3 | . | . | .

High-throughput results deposited in PubChem by several laboratories.
